Experimental data as given in PubChem BioAssay AID1224897 (Sanford-Burnham Center for Chemical Genomics, 2016).
The list shows a part of the results. Activity calls are given as the source filed them. The rule behind the calls is not given here.

What follows are compounds tested against Hepatocyte nuclear factor 4-alpha (Homo sapiens) (UniProt P41235) (assay: HNF4-alpha DNA association modulation retest – biochemical, fluorescence polarization, FITC-DNA, confirmation (AID 1224897)). Settings: HNF4A-FITC DNA binding, 1 h, at 12.5 µM, active compounds read high.
Chain of Hepatocyte nuclear factor 4-alpha (Homo sapiens) (P41235 whole entry, looked up): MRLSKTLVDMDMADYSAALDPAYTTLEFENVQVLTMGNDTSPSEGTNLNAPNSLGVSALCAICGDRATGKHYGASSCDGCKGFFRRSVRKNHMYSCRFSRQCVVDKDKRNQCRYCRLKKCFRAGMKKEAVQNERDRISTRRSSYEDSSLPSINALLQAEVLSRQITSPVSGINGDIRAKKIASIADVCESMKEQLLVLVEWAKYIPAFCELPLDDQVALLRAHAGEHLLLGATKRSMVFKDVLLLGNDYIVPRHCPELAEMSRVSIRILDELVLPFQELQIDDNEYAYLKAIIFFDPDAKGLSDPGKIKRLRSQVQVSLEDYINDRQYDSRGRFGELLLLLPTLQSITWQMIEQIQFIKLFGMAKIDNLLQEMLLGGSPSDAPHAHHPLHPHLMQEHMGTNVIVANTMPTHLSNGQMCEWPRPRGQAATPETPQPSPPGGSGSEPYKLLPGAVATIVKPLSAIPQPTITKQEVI

Structure (SMILES) | activity change
C/C(=N/Nc1nc(-c2ccccc2)c(CC(=O)O)s1)c1ccccc1 | 57.6% (active)
Cc1cccc(COc2ccccc2/C=N/Nc2ccc([N+](=O)[O-])cc2)c1 | 56.9% (active)
COc1ccc(-c2nc3cc(C)ccn3c2NC2CCCCC2)cc1SC1CCCCC1 | 37.6% (active)
Cn1cccc1/C=C1\SC(=S)N(NC(=O)c2ccc(Cl)cc2)C1=O | 72.5% (active)
C#CCOCCOCCOCCNc1nc(N2CCN(C(=O)C([C@@H](C)O)n3cc([C@@H](N)CCCCN)nn3)CC2)nc(N2CCN(C(=O)[C@H](CCCCN)n3cc(CN)nn3)CC2)n1 (some centres undefined) | 108% (active)
O=C1/C(=C/c2coc3ccc(O)cc3c2=O)SC(=S)N1c1ccccc1 | 57% (active)
Cn1c2ccccc2c2cc(/C=C(\NC(=O)c3ccccc3)C(=O)NCC(=O)O)ccc21 | 45.6% (active)
CCC(C)N1C(=O)S/C(=C/c2ccc(Sc3nc4ccccc4[nH]3)o2)C1=O (centres undefined) | 76.4% (active)
Fc1cccc(Cc2c(-c3cccc(Cl)c3)nc3ccc(Br)cn23)c1 | 51% (active)
